Each sequence was assayed on VDR:RXRa (NR concentration 270 nM, RXRa partner concentration 90 nM) (assay: PBM binding z-score (relative to random genomic background probes); higher = stronger binding; sequences stand for … in GC…GCGATTGACAGCGTAGAATGAAGG).
Description: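 Protein-binding microarray (Agilent 4x180K custom design, double-stranded 60-nt probes: 5' GC cap, 34-nt variable region, 24-nt constant primer region; full probe sequence given). Purified or IVT nuclear receptor:RXRα heterodimers (3:1 NR:RXRα, mostly 270:90 nM) or homodimers were incubated for 1 h in PBS with 2% milk and no ligand, then detected with Alexa488 antibodies. Fluorescence from o1-orientation probes (~5 replicates averaged) was converted to z-scores against 500 random hg19 background probes. Variable regions are seed direct-repeat (DR0–DR5) sites, all their single-nucleotide variants and half-site ablations.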
GGAACGAGGGCAGGTTGATAGCAGAGTTTGATGG was tested, and the PBM binding z-score was 0.111. TCGAGTAGGTTAGTCGGGGCAATCAGCCAACATA was tested, and the PBM binding z-score was 1.05. In the case of CCTACTGGGCCAAGGTCATTTATCAGTCAAAGCA, the PBM binding z-score is reported as 3.13. GGAACGAGGGCATTCGAGTAGATAGCATGGCGAT gave a PBM binding z-score of 0.958. In the case of CGAACTAGCTCATTGACAGGACAGTGAATAGTAA, the PBM binding z-score is reported as -0.486. TCTTGTAGATCAGCAGGGTAAGAAAGCTGGCCAA was tested, and the PBM binding z-score was 0.195. GCATCTAGGTAATACAAGGTGAAAGTCCGATTGT showed a PBM binding z-score of 0.32. TAGCCTAGGTCGTGGGCCAGTATACCACGCGAAC showed a PBM binding z-score of -0.199. CAAACTAGGTCGAGGTCAAAGTCGGTTTGTGCCA showed a PBM binding z-score of 5.52. ATATGTAGGTTACCTCCGGGTCATTCAGGCTATG was tested, and the PBM binding z-score was 4.01. For TCATATAGGTAAATGCTAGGTGAAAGACCGATCT, the PBM binding z-score was 0.73. ATATGTTGGTTACATCCGGGTCATTCAGGCTATG showed a PBM binding z-score of 3.42. CGTCCAAGGTCAGAGAGGTCAGTGATTGCCGAGT showed a PBM binding z-score of 7.23. Work on GCTATTAGTTGAAAGGGCAACGGAATGATTCTCG yielded a PBM binding z-score of 0.383. GGACCGAGGGCAAGTTGATAGCAGAGTTTGATGG showed a PBM binding z-score of 0.844. Sequence CCTCGGAGGACAACAGGAGGACAGAGCTGCCAGA has a PBM binding z-score of -0.461. TCTTGTAGATCATGCAGGTTAAGAAAGCCTGAGT showed a PBM binding z-score of 0.976. Sequence GGAACGAGGGCAAAGTTGATGGCATCTGTCGACG has a PBM binding z-score of 1.51. With CATACAGGTTCAGCTAGGCCAGAGTAGGGACGGC the PBM binding z-score was 1.99. ATCTCCAGGTAAAGATAGTTCAGTGAATGCAAAT was tested, and the PBM binding z-score was 0.845. Work on GCTGGTAGGTCAACTGATGGTCAGCTAAAGCTCG yielded a PBM binding z-score of 2.01. AGTCAAAGTTCATCTAGGTGACGTAAGATATGCT was tested, and the PBM binding z-score was 4.96. In the case of TCATATAGGTAAAGGTAAAAGTCGAACGATATGA, the PBM binding z-score is reported as 0.657. With CATACAGGGTCAGCTAAGCCAGAGTAGGGACGGC the PBM binding z-score was 2.69. TCTGCTAGGCCAGTTGGTCAGCTAACGAGCTGCC was tested, and the PBM binding z-score was -0.797. With ATCGAAAGGTCGTGAGGTGATTATACAGAAAGGC the PBM binding z-score was 3.61. In the case of TAGCCTAAGTCATTGGGCCAGTATAGTACGCATC, the PBM binding z-score is reported as -0.202. With CGTCCAAGGTAAAAGGTCAGTGAAGAGATGACGG the PBM binding z-score was 2.93. Work on CGTCAAAGTTCAACTAAGGTAACGTGAAGCACGC yielded a PBM binding z-score of 4.37. CTAACAAGGTGAACAAGGTCGTTGATTACTATTC was tested, and the PBM binding z-score was 6.27. Work on TATACAGAGTCAAAGGCCAGAGTACGAATGTCGA yielded a PBM binding z-score of 0.241. Sequence CGTCCAAGGTCAGGGTCAGTGAAAGAGACTCGAA has a PBM binding z-score of 3.92. Sequence CCTACTGGGCCATCAGGTCACTGATATCAACGTT has a PBM binding z-score of 1.34. Sequence TCAGACAGGTGATGGTAACTCAGGTACGCAGTCG has a PBM binding z-score of 0.615. Sequence AATACAGGGTCACTAGGCTAGAGTAGGTACGAAT has a PBM binding z-score of 4.05. TAGCCTAGGTAATGGGCCAGTATACCACGCGAAC gave a PBM binding z-score of -0.466. In the case of ATATGTAGGTTACATCCGGGTCCTTCAGGCTATG, the PBM binding z-score is reported as 0.695. CCTAGCAGCCCAATCTGGGTCACTCAAGGCTTGA gave a PBM binding z-score of 0.11. ACTAGTTGGTCAGATGAGGTCACACACAATTCGG gave a PBM binding z-score of 4.58. With TCGAGTAGGTTAGGGGGATTCAGAATGGCGTCGA the PBM binding z-score was 0.8.

Source: the supplement of paper PMC6555819
